Columns and labels:
Assay in all cases: DAPPL (digital affinity profiling via proximity ligation, sequencing); 10 mM Tris-HCl pH 7.5, 50 mM NaCl, 1 mM DTT, 4% glycerol, room temperature, 30 min; GST-TFs on glutathione beads, 16-mer random dsDNA library, 0.1% formaldehyde crosslink after washing; high values mean tight binding
FLI1 = biological target: T1, FLI1 (Homo sapiens, UniProt Q01543 1-452); details: protein: recombinant; tags: N-terminal GST; dsDNA, one strand shown
T1 sequence: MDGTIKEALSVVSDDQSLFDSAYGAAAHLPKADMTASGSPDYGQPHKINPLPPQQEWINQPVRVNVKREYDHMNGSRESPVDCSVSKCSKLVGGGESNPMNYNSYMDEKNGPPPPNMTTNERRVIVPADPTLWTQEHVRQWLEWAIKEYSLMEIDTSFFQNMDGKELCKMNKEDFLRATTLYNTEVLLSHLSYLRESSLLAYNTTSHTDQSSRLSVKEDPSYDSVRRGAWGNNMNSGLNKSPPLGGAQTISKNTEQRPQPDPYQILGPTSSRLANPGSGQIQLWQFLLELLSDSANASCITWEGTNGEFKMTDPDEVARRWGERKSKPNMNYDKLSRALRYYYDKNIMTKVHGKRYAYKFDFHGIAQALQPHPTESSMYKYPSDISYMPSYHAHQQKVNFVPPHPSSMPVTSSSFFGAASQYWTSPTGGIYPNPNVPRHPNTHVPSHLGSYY
In short: (§1)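 A tag-only sample was pooled with DNA-barcoded human transcription factors that had been expressed in yeast as GST fusions and captured on glutathione beads. The pools were incubated for 30 min at room temperature with 200 nmole of a random double-stranded 16-mer DNA library in Tris/NaCl/DTT/glycerol buffer, then washed, crosslinked with 0.1% formaldehyde, proximity-ligated (BsaI/T4 ligase, 1 h, 37 °C), PCR-amplified and sequenced on an Illumina NextSeq500. Binding signal is each hexamer's read frequency for a factor divided by its frequency for the tag-only sample.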

ELK1 = biological target: T2, ELK1 (Homo sapiens, UniProt P19419 1-428); details: protein: recombinant; tags: N-terminal GST; dsDNA, one strand shown
T2 sequence: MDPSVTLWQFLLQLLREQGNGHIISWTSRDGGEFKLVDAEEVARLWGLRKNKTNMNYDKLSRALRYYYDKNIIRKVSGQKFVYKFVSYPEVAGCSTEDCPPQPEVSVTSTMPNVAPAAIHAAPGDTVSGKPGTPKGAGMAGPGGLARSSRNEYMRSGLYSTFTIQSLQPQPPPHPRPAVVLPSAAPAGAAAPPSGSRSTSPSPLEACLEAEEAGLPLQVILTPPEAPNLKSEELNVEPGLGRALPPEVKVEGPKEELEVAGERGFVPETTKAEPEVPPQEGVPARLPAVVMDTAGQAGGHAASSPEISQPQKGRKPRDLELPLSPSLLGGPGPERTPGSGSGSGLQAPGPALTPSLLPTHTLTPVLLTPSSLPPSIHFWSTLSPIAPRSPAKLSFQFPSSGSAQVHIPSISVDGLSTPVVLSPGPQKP
In short: as §1

GABPA = biological target: T3, GABPA (Homo sapiens, UniProt Q06546 1-454); details: protein: recombinant; tags: N-terminal GST; dsDNA, one strand shown
T3 sequence: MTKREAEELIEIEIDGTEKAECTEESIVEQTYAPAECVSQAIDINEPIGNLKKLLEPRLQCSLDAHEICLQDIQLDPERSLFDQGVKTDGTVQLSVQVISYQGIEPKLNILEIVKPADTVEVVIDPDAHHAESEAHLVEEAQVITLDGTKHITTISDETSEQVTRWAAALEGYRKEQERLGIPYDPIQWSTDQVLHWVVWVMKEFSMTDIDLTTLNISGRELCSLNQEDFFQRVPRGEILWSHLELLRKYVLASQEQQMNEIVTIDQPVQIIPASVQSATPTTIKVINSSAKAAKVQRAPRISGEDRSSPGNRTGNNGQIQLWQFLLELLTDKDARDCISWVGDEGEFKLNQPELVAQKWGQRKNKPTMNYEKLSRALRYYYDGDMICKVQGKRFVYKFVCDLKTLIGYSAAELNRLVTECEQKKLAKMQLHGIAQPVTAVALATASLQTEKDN
In short: as §1

ERG = biological target: T4, ERG (Homo sapiens, UniProt P11308 1-479); details: protein: recombinant; tags: N-terminal GST; dsDNA, one strand shown
T4 sequence: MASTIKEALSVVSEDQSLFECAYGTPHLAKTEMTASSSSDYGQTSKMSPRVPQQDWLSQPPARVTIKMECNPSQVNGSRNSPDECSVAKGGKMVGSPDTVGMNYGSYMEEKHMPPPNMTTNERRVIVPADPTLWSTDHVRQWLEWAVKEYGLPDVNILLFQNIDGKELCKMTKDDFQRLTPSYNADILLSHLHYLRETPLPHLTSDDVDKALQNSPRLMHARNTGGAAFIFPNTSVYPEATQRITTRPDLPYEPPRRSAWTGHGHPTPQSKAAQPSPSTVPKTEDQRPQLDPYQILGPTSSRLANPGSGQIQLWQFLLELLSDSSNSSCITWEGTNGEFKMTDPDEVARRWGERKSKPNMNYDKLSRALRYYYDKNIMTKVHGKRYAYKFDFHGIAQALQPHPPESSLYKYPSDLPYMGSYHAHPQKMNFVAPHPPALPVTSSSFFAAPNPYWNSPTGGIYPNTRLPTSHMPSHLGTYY
In short: as §1

ELF1 = ELF1 (Homo sapiens, UniProt P32519 1-619); details: protein: recombinant; tags: N-terminal GST; dsDNA, one strand shown
In short: as §1

EHF = biological target: T5, EHF (Homo sapiens, UniProt Q9NZC4 1-300); details: protein: recombinant; tags: N-terminal GST; dsDNA, one strand shown
T5 sequence: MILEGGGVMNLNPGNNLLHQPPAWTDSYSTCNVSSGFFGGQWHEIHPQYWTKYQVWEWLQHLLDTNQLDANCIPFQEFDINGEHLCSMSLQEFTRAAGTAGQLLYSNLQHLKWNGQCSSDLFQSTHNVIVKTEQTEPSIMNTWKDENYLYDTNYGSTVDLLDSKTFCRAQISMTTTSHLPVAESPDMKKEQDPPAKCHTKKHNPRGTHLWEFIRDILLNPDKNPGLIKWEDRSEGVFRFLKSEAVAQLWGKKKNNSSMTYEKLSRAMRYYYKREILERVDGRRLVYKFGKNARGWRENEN
In short: as §1

SPI1 = SPI1 (Homo sapiens, UniProt P17947 1-270); details: protein: recombinant; tags: N-terminal GST; dsDNA, one strand shown
In short: as §1

SPIB = SPIB (Homo sapiens, UniProt Q01892 1-262); details: protein: recombinant; tags: N-terminal GST; dsDNA, one strand shown
In short: as §1

ELK3 = biological target: T6, ELK3 (Homo sapiens, UniProt P41970 1-407); details: protein: recombinant; tags: N-terminal GST; dsDNA, one strand shown
T6 sequence: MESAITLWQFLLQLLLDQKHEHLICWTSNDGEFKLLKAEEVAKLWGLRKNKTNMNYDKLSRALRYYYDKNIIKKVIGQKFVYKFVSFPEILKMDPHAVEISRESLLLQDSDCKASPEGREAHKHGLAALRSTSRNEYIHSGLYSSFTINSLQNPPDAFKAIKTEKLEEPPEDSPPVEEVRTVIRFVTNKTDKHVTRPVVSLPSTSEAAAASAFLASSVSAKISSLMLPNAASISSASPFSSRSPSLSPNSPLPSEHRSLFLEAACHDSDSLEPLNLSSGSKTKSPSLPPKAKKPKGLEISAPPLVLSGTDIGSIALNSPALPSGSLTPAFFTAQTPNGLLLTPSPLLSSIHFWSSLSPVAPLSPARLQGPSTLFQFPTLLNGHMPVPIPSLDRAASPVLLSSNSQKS
In short: as §1

FEV = biological target: T7, FEV (Homo sapiens, UniProt Q99581 1-238); details: protein: recombinant; tags: N-terminal GST; dsDNA, one strand shown
T7 sequence: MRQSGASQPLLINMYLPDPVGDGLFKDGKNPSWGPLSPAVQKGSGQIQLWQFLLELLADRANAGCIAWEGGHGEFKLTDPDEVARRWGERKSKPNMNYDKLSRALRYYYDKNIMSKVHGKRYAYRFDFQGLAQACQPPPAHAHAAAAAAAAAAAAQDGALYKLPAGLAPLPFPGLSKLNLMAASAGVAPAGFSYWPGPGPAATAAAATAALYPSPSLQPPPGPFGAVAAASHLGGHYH
In short: as §1

ETV5 = ETV5 (Homo sapiens, UniProt P41161 1-510); details: protein: recombinant; tags: N-terminal GST; dsDNA, one strand shown
In short: as §1

HSF1 = HSF1 (Homo sapiens, UniProt Q00613 1-529); details: protein: recombinant; tags: N-terminal GST; chain copies: 3; dsDNA, one strand shown
In short: as §1

SPIC = biological target: T8, SPIC (Homo sapiens, UniProt Q8N5J4 1-248); details: protein: recombinant; tags: N-terminal GST; dsDNA, one strand shown
T8 sequence: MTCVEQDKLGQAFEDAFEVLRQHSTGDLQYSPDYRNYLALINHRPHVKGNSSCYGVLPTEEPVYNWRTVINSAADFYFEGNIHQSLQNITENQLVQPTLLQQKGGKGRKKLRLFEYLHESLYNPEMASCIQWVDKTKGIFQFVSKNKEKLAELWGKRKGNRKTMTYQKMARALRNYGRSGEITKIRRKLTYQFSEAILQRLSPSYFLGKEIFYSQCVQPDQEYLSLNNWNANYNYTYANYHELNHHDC
In short: as §1

ELF4 = ELF4 (Homo sapiens, UniProt Q99607 1-663); details: protein: recombinant; tags: N-terminal GST; dsDNA, one strand shown
In short: as §1

ELK4 = biological target: T9, ELK4 (Homo sapiens, UniProt P28324-2 1-405); details: protein: recombinant; tags: N-terminal GST; dsDNA, one strand shown
T9 sequence: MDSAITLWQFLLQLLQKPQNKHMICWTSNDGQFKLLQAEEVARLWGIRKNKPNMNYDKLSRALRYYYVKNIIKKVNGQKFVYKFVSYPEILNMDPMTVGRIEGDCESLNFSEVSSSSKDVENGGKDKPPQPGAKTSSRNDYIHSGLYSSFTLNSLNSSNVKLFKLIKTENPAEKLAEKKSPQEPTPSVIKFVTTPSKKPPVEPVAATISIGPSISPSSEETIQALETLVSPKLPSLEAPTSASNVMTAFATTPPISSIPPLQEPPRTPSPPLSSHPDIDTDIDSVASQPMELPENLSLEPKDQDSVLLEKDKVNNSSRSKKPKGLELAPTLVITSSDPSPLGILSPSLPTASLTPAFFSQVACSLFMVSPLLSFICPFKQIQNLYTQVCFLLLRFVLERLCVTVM
In short: as §1

ETV2 = biological target: T10, ETV2 (Homo sapiens, UniProt O00321 1-342); details: protein: recombinant; tags: N-terminal GST; dsDNA, one strand shown
T10 sequence: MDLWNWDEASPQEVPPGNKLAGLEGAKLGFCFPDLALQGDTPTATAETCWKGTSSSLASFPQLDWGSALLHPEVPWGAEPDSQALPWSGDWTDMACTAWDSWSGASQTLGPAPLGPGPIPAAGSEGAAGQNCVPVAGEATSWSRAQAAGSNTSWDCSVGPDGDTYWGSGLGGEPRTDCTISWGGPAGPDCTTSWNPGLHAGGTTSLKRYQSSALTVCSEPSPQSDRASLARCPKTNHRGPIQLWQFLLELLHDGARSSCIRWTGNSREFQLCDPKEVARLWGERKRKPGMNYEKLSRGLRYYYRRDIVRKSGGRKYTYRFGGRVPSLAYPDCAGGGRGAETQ
In short: as §1

ELF3 = biological target: T11, ELF3 (Homo sapiens, UniProt P78545 1-371); details: protein: recombinant; tags: N-terminal GST; dsDNA, one strand shown
T11 sequence: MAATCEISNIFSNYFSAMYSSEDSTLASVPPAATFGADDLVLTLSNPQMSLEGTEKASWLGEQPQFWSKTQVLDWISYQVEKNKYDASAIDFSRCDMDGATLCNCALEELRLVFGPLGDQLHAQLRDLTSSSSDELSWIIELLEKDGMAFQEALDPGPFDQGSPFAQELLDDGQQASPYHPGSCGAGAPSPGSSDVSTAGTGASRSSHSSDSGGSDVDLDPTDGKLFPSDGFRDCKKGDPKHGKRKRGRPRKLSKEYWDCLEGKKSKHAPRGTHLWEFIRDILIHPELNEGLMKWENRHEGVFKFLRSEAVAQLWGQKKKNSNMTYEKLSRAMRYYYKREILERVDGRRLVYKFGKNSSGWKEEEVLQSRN
In short: as §1

CRX = CRX (Homo sapiens, UniProt O43186 1-299); details: protein: recombinant; tags: N-terminal GST; dsDNA, one strand shown
In short: as §1

ETV1 = ETV1 (Homo sapiens, UniProt P50549 1-477); details: protein: recombinant; tags: N-terminal GST; dsDNA, one strand shown
In short: as §1

Sequence of ELF1 (P32519 whole entry): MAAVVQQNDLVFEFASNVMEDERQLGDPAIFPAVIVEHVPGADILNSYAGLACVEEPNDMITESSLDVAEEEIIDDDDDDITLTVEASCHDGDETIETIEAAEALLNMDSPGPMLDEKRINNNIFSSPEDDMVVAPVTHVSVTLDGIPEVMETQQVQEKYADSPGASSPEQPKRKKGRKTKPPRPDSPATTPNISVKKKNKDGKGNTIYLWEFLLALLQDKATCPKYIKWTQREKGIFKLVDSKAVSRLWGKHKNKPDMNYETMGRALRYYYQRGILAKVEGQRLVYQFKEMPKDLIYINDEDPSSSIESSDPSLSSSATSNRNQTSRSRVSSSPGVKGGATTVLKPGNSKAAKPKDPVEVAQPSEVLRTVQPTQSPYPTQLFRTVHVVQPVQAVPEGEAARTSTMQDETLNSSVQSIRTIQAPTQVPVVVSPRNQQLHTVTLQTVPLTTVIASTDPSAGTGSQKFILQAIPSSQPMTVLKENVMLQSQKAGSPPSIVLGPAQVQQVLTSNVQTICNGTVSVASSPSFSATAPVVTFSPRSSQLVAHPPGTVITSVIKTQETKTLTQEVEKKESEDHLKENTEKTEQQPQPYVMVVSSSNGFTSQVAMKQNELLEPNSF
Sequence of ETV5 (P41161 whole entry): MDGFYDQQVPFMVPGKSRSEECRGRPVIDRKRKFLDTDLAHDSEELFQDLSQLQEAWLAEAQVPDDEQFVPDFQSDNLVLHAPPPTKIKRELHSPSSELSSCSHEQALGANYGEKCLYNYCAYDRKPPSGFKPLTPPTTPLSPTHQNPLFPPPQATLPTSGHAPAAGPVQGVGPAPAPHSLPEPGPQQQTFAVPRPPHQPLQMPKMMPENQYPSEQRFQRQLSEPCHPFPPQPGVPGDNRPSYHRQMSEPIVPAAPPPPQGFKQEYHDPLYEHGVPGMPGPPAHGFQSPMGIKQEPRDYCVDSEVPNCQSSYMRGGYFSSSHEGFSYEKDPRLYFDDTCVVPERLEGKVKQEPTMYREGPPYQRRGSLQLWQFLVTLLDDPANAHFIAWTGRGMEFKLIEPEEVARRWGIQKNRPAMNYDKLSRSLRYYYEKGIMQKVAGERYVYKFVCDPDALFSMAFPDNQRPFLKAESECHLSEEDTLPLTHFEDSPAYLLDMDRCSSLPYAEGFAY
Sequence of CRX (O43186 whole entry): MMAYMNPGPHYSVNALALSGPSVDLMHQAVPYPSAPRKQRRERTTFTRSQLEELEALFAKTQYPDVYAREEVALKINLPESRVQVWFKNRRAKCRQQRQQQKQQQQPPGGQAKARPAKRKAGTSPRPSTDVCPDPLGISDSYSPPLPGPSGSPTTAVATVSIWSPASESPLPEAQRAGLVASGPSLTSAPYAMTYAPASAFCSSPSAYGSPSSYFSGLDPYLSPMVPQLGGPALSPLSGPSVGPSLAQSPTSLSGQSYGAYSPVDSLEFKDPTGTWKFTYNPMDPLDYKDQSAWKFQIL
Sequence of SPIB (Q01892 whole entry): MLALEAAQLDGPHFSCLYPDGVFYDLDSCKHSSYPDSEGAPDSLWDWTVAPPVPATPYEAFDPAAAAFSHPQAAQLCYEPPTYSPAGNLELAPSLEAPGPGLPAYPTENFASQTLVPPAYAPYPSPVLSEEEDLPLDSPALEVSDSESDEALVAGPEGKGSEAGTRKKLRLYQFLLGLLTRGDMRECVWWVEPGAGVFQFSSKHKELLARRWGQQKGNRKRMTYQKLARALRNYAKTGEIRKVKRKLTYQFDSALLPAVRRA
Sequence of ELF4 (Q99607 whole entry): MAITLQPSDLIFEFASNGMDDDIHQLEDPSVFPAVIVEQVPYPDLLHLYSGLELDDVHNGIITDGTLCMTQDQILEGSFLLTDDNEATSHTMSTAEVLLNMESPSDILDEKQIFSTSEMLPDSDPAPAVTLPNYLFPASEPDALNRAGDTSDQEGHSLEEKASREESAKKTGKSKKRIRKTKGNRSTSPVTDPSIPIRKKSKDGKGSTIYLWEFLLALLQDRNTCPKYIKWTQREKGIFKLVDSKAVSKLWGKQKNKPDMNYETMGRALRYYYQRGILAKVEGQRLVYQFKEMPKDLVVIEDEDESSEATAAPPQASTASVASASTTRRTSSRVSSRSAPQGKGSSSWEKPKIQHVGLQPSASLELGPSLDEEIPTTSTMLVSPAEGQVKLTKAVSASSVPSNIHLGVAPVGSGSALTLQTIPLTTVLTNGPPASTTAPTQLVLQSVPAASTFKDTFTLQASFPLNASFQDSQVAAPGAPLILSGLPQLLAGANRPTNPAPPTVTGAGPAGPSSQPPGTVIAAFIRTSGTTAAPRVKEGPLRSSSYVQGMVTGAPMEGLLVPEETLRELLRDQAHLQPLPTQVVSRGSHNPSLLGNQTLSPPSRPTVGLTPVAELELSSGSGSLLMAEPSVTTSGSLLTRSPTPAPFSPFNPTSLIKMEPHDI
Sequence of ETV1 (P50549 whole entry): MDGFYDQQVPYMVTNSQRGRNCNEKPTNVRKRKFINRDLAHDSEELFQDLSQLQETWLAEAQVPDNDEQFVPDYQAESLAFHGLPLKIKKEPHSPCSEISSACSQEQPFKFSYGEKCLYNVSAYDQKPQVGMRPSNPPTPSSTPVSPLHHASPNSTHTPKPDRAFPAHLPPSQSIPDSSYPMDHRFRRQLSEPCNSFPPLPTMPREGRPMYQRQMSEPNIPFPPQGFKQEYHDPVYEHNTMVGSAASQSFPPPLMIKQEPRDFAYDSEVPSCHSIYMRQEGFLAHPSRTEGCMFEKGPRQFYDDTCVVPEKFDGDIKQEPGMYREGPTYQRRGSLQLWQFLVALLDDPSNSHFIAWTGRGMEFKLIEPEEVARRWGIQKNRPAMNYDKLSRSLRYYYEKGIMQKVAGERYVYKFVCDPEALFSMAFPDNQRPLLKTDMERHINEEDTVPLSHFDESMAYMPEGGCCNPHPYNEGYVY
Sequence of HSF1 (Q00613 whole entry): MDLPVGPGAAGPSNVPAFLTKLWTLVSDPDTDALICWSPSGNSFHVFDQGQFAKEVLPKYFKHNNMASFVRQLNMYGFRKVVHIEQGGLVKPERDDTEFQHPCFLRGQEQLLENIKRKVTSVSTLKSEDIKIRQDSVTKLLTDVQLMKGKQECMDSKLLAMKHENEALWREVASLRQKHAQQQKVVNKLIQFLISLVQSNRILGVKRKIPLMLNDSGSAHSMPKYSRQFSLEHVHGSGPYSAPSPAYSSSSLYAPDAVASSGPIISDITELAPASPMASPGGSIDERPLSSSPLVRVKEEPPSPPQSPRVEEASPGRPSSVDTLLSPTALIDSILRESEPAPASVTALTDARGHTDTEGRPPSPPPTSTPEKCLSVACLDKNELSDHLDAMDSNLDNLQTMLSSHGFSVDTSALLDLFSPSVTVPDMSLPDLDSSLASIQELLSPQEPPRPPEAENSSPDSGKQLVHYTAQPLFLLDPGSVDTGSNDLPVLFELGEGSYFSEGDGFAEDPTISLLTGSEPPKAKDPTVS

Sequence: CCCCAA
- binding signal (FLI1): 1.1 fold enrichment (6-mer frequency, TF over GST control)
- binding signal (ELK1): 1.16 fold enrichment (6-mer frequency, TF over GST control)
- binding signal (GABPA): 1.16 fold enrichment (6-mer frequency, TF over GST control)
- binding signal (ERG): 1.18 fold enrichment (6-mer frequency, TF over GST control)
- binding signal (ELF1): 1.19 fold enrichment (6-mer frequency, TF over GST control)
- binding signal (EHF): 1.23 fold enrichment (6-mer frequency, TF over GST control)
- binding signal (SPI1): 1.2 fold enrichment (6-mer frequency, TF over GST control)
- binding signal (SPIB): 1.07 fold enrichment (6-mer frequency, TF over GST control)
- binding signal (ELK3): 1.09 fold enrichment (6-mer frequency, TF over GST control)
- binding signal (FEV): 1.16 fold enrichment (6-mer frequency, TF over GST control)
- binding signal (ETV5): 1.12 fold enrichment (6-mer frequency, TF over GST control)
- binding signal (HSF1): 1.06 fold enrichment (6-mer frequency, TF over GST control)
- binding signal (SPIC): 1.06 fold enrichment (6-mer frequency, TF over GST control)
- binding signal (ELF4): 1.21 fold enrichment (6-mer frequency, TF over GST control)
- binding signal (ELK4): 1.16 fold enrichment (6-mer frequency, TF over GST control)
- binding signal (ETV2): 1.15 fold enrichment (6-mer frequency, TF over GST control)
- binding signal (ELF3): 1.24 fold enrichment (6-mer frequency, TF over GST control)
- binding signal (CRX): 1.05 fold enrichment (6-mer frequency, TF over GST control)
- binding signal (ETV1): 1.15 fold enrichment (6-mer frequency, TF over GST control)

— article PMC7862700, “An all-to-all approach to the identification of sequence-specific readers for epigenetic DNA modifications on cytosine”
